Several values for one entry are separate records, joined by “and”; a condition that tells them apart may be missing. Identical values can stand only once. Inconclusive results are not listed. Activity calls are given as the source filed them. Calls follow the shape of the dose curve; as a rule, active = well fitted inhibition curve with a large enough effect; inconclusive = small, poorly fitted or top-dose-only effect; inactive = no such curve, though single readings can be large or run the other way.
The compounds below were run against Cytochrome P450 3A4 (Homo sapiens) (UniProt P08684) (assay: qHTS Assay for Inhibitors and Substrates of Cytochrome P450 3A4 (AID 884; also: nearly all actives have a fitted effect of over 50% in size)). Settings: recombinant CYP3A4, Luciferin-PPXE luminescence; series mostly up to 57.1 µM.
Sequence of Cytochrome P450 3A4 (Homo sapiens) (P08684 whole entry, looked up): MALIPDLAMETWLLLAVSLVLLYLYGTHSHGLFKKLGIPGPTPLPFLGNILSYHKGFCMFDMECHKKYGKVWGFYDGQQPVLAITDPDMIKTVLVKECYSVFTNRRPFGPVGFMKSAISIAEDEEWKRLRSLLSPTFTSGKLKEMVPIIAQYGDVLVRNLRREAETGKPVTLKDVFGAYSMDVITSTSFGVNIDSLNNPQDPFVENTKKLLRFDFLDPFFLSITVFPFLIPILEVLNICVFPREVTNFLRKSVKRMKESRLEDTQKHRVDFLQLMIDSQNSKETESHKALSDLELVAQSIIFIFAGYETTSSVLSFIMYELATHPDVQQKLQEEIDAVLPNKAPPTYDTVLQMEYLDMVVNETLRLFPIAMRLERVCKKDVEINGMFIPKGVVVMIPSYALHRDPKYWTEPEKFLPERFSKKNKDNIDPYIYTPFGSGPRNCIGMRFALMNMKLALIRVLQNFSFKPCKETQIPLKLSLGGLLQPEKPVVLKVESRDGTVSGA
Protocol: NIH Molecular Libraries Screening Centers Network [MLSCN]
NIH Chemical Genomics Center [NCGC]
The P450 gene superfamily is involved in the metabolism and clearance of xenobiotics. This assay used human CYP3A4 to measure the dealkylation of luciferin-6' phenylpiperazinylyl (Luciferin-PPXE; […]) to luciferin. The luciferin is then measured by luminescence after the addition of a luciferase detection reagent. Luciferin-PPXE concentration in the assay was equal to its KM for CYP3A4. Inhibitors and some substrates limit the production of luciferin, and decrease measured luminescence.
NCGC Assay Protocol Summary:
Two uL of enzyme and substrate mix (final concentrations: 20nM CYP3A4, 25uM Luciferin-PPXE, 200mM KPO4) were dispensed into a white, solid bottom 1536-well microtiter plate. 23nL of compound was transferred by a pin tool. The plate was incubated at RT for 10 min. Two uL of an NADPH regeneration solution (Promega supplied reagent) was dispensed and the reaction was allowed to continue for 60 min at RT. Then the reaction was stopped by reconstituted luciferin detection buffer. After another 20 min of incubation the plate was read on the ViewLux (Perkin Elmer) at 60 sec exposure and 2x2 binning. This protocol was carried out with Promega-Glo reagents and further information can be found at http://www.promega.com/tbs/tb325/tb325.pdf. Data were normalized to the to AC100 inhibition (57 uM ketoconazole).
Keywords: P450, CYP3A4, Luciferase, MLSMR, MLSCN, NIH Roadmap, qHTS, NCGC
For CC(=O)Oc1ccc(/C=C/c2cc(OC(C)=O)cc(OC(C)=O)c2)cc1, the Potency was 10 µM (active). For Clc1cc(Cl)c(Cl)c(Cl)c1Cl, the Potency was “inactive”. In the case of O=C1C2(Cl)C3(Cl)C4(Cl)C(Cl)(Cl)C5(Cl)C3(Cl)C1(Cl)C5(Cl)C24Cl (stereo not given), the Potency is reported as 10 µM (active) and 15.8 µM (active). In the case of CC(C)C(C)/C=C/C(C)C1CCC2C3=CCC4CC(=O)CC[C@@]4(C)C3CC[C@]21C (stereo not given in full), the Potency is reported as “inactive”. With COc1ccc2c(c1)CN([C@H](C)[C@@H]1CC[C@@H]3[C@H]4CC[C@H]5C[C@@H](O)CC[C@@]5(C)[C@H]4CC[C@]31C)CO2 the activity change, negative = inhibition was 321% [at 11.4 µM] (inactive). In the case of CC(=O)OC1CCC2(C)C3=C(CCC2C1(C)C)[C@@]1(C)CCC(C(C)CCC=C(C)C)[C@@]1(C)CC3 (stereo not given in full), the Potency is reported as “inactive”. In the case of C[C@]12[C@H](O)CC3C(CC[C@@H]4C[C@@H](O)CC[C@]34C)[C@@]1(O)CC[C@@H]2C1=CC(=O)OC1 (stereo not given in full), the Potency is reported as “inactive”. COP(=O)(OC)O/C(=C\Cl)c1cc(Cl)c(Cl)cc1Cl was tested, and the Potency was “inactive”. In the case of O=S(=O)(O)c1cc(N=C=S)ccc1/C=C/c1ccc(N=C=S)cc1S(=O)(=O)O, the Potency is reported as 12.6 µM (active). With CC[C@]1(O)CC(O[C@@H]2CC(N(C)C)C(O)C(C)O2)c2c(cc3c(c2O)C(=O)c2c(O)ccc(O)c2C3=O)C1C(=O)OC (stereo not given in full) the Potency was “inactive”. With CN(CCC(N)CC(=O)NC1C=CC(n2ccc(N)nc2=O)OC1C(=O)O)C(=N)N (stereo not given) the Potency was 0.199 µM (active). In the case of CN(C)C1C(=O)C(C(N)=O)=C(O)[C@@]2(O)C(=O)C3=C(O)c4c(O)cccc4[C@](C)(O)C3C(O)C12 (stereo not given in full), the Potency is reported as “inactive”. In the case of Oc1c(Br)c(Br)c(Br)c(Br)c1Br, the Potency is reported as “inactive”. In the case of O=CN1CC2CC(C1)c1cccc(=O)n1C2 (stereo not given), the Potency is reported as “inactive”. In the case of CC1(C)C(C(Cl)Cl)C2(Cl)C(Cl)C(Cl)C1(Cl)C2(Cl)Cl (stereo not given), the Potency is reported as 7.94 µM (active). With O=C1C=C2C(=CCOC2O)O1 (stereo not given) the Potency was “inactive”. C[C@]12Cc3cn4c(nc3C=C1CC[C@H]1[C@@H]2CC[C@@]2(C)[C@H]1CC[C@@]2(O)C#N)nc1ccccc14 was tested, and the Potency was “inactive”. For CC1CC(Cl)CCC1C(=O)OC(C)(C)C (stereo not given), the Potency was “inactive”. ClC1=C(Cl)C2(Cl)C3C(Cl)C(Cl)CC3C1(Cl)C2(Cl)Cl (stereo not given) was tested, and the Potency was 15.8 µM (active). COC(=O)[C@@H]1C[C@@]2(O)[C@@H](O)[C@@H](O)[C@@H](O)C[C@H]2N1Cc1cccnc1 was tested, and the Potency was “inactive”. With CC1=CC(=O)C2=C(C)C[C@H](O)[C@H]3[C@H](C)C(=O)O[C@@H]3C12 (stereo not given in full) the Potency was “inactive”. For CN1Cc2c(ccc3c2OCO3)C2C(O)Cc3cc4c(cc3C21)OCO4 (stereo not given), the Potency was 12.6 µM (active) and 5.01 µM (active). OC[C@@H]1O[C@@H](n2cnc3cncnc32)[C@@H](O)[C@H]1O was tested, and the Potency was “inactive”. For O=[N+]([O-])c1ccc(S(=O)(=O)Cc2ccccc2)c([N+](=O)[O-])c1, the Potency was 0.316 µM (active). In the case of C(=NC1CCCCC1)=NC1CCCCC1, the Potency is reported as “inactive”. For C[C@@]12C=CC(=O)C=C1CC[C@@H]1C2=CC[C@]2(C)[C@@H]1CC[C@H]2C(=O)CN1CCN(c2cc(N3CCCC3)nc(N3CCCC3)n2)CC1, the Potency was 3.16 µM (active). For CC1(C)C(=O)C=C[C@]2(C)C1CC(=O)[C@]1(C)C2CC[C@@]2(C)C(c3ccoc3)OC(=O)C3O[C@@]321 (stereo not given in full), the Potency was 2.51 µM (active). In the case of CN1[C@@H]2CC[C@H]1CC(NC(=O)c1nn(C)c3ccccc13)C2 (stereo not given in full), the Potency is reported as “inactive”. For Cc1ccc2oc(-c3ccccc3)cc(=O)c2c1, the Potency was 10 µM (active). COc1ccc2[nH]c(C(=O)c3ccccc3)cc2c1 was tested, and the Potency was 7.94 µM (active). CC(=O)O[C@H]1CC[C@@]2(C)[C@@H](CC[C@H]3[C@H]2CC(=O)[C@@]2(C)[C@@H]3C[C@H]3CC(C)=CC(=O)[C@H]32)C1 was tested, and the activity change, negative = inhibition was 295% [at 11.4 µM] (inactive). In the case of C=CCc1cc(OC)c2c(c1OC)OCO2, the Potency is reported as 7.94 µM (active). C=C[C@@H]1C[C@@]1(C)[C@@H](NP(=O)(c1ccccc1)c1ccccc1)c1ccccc1 was tested, and the Potency was 10 µM (active). For O=C1c2ccccc2-c2cc([N+](=O)[O-])c([N+](=O)[O-])cc21, the Potency was 0.501 µM (active). For CCCCCCCCn1sccc1=O, the Potency was 12.6 µM (active). COc1c(-c2ccccc2)oc2c(ccc3occc32)c1=O was tested, and the Potency was 3.16 µM (active). C/C=C(\C)C(=O)O[C@@H]1C(C)=C2[C@H]([C@@H]1OC(=O)CCCCCCC)[C@@](C)(OC(C)=O)C[C@@H](OC(=O)CCC)[C@@]1(O)[C@H]2OC(=O)[C@]1(C)O was tested, and the Potency was 3.98 µM (active). For Clc1ccc(C(c2ccc(Cl)cc2)C(Cl)Cl)cc1, the Potency was “inactive”. In the case of C=CC(=O)OCC(CO)(COC(=O)C=C)COC(=O)C=C, the Potency is reported as 7.94 µM (active). With CCC1C(=O)OC[C@H]1Cc1cncn1C (stereo not given in full) the Potency was 20 µM (active).

— PubChem BioAssay (NCATS)
% is scaled to controls: 0 for no effect and ±100 for the full control effect; potency is read from the fitted curve at half-maximal effect.
